Shown are actives, neighbours in structure and some others; about 9% of the full set was active somewhere.
HPGD block: blocks human HPGD enzyme activity. P15428. purified HPGD, NADH fluorescence kinetic, PGE2 substrate. Potency, µM, for the others: at the top dose activity change, negative = inhibition, actives largely listed as inhibitors. 150,000 tested, 4.3% active; also: potency is read from the fitted curve at half-maximal effect
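20 nM HPGD preincubated 15 min at room temperature with compound in 50 mM Tris-HCl pH 8, 0.01% Tween 20. Started with 1 mM NAD+ and 30 uM prostaglandin E2; NADH fluorescence (360/450 nm) read 5 times over 30-s intervals, last minus first.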
ALDH1A1 block: blocks purified human ALDH1A1 activity | 220,000 tested, 7.3% active | Purified ALDH1A1, NADH fluorescence, propionaldehyde substrate | P00352 | Potency, µM (titrated, usually from 75.3 µM), inactives show at the top dose activity, negative = inhibition, usual class: inhibitors;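 also: potency is read from the fitted curve at half-maximal effect; plate controls were no enzyme wells and a reference inhibitor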
IMPase cell inh: IMPase inhibition in cells; P97697; CHO-M1 cells, IP1 accumulation, HTRF TR-FRET ratio; inhibition (IP1 accumulation), % at 46.1 µM; 120,000 tested, under 10 active; AID 901; active = well fitted curve in the direction sought with a large enough effect in the signal ratio, not every such curve was filed as active; inconclusive = small, poorly fitted or top-dose-only effect, or a change in a side signal; inactive = no such curve, though single readings can be large or run the other way; the % refers to the signal ratio;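 also: cells stimulated with carbachol in lithium chloride buffer; plate controls were DMSO basal wells for no effect and reference inhibitor wells for full effect; higher means more IMPase inhibition seen as more IP1 and lower FRET ratio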
Target sequence (P97697 whole entry, looked up): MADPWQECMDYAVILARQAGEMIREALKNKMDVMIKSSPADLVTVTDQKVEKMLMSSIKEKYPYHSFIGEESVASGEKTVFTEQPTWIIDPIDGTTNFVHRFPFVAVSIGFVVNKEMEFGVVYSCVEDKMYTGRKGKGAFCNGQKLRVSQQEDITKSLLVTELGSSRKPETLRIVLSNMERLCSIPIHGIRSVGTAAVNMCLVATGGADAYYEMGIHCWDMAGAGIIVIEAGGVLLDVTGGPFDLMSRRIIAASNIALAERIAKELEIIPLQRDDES
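Measured: the HTRF emission ratio (665/620 nm) plus the 620 nm donor channel, each fitted to the Hill equation to give AC50. Cells were CHO-M1 given compounds up to 46 uM and a 30 min carbachol stimulation at 37C.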
* = called active by the depositor. Unless noted, calls follow the shape of the dose curve; as a rule, active = well fitted inhibition curve with a large enough effect (not every such curve was filed as active); inconclusive = small, poorly fitted or top-dose-only effect, or another doubt; inactive = no such curve, though single readings can be large or run the other way. Unless noted, % is scaled to controls: 0 for no effect and ±100 for the full control effect.

How did CC(C)c1ccc(NCCC(=O)c2cccs2)cc1 do in these assays?
HPGD block: -11%; ALDH1A1 block: 2.8µM*

What do the screens show for `CCOc1ccc(NC(=O)CSc2nc(-c3cccs3)cc(C(F)(F)F)n2)c([N+](=O)[O-])c1`?
HPGD block: -8%; ALDH1A1 block: 8%

How did CCCCNC(=O)/C(C#N)=C/c1ccc(C(=O)OC)cc1 do in these assays?
ALDH1A1 block: -7%

Results for CCn1c(SCC(=O)C(C)(C)C)nnc1-c1ccccn1 ?
HPGD block: -15%; ALDH1A1 block: 7.1µM*; IMPase cell inh: -5

Results for COc1ccc(NC(=S)Nc2ccc(OCc3ccccc3)cc2)cc1OC ?
HPGD block: -15%; ALDH1A1 block: 18µM*; IMPase cell inh: -2

How did Cc1noc(C)c1-c1nc(NC2CCNCC2)c2ccccc2n1 do in these assays?
ALDH1A1 block: -1%

How did COc1ccc(CCN(C)C(=O)CSc2nnnn2C)cc1OC do in these assays?
ALDH1A1 block: 5%

What do the screens show for `Cc1cc(C(=O)C(=O)O)c(C)n1-c1ccc(Cl)cc1`?
ALDH1A1 block: 17%

How did O=C(Nc1ccncc1)c1sc2ccccc2c1Cl do in these assays?
ALDH1A1 block: -2%

What do the screens show for `CC(=O)Nc1cccc(NC(=O)CSc2nnnn2C(C)C)c1`?
HPGD block: -3%; ALDH1A1 block: 14µM*; IMPase cell inh: 6

How did COc1ccc(CCN2C(=O)CC(Cc3ccc(C)cc3)C2=O)cc1OC (stereo not drawn) do in these assays?
ALDH1A1 block: -8%

How did O=C(O)C12CC3CC(C1)CC(n1ncc(N4CCN(c5ccccc5)CC4)c(Cl)c1=O)(C3)C2 do in these assays?
HPGD block: -5%; ALDH1A1 block: 7.1µM*

How did CN(C)CCNC(=O)c1cc(Br)ccc1Cl do in these assays?
HPGD block: -4%; ALDH1A1 block: 8%; IMPase cell inh: 4

What do the screens show for `CN(c1ccccc1)S(=O)(=O)c1ccc(Cl)nc1`?
ALDH1A1 block: -3%

Results for Oc1ccccc1C1=Nc2ncnn2C(c2ccc(F)cc2)C1 (stereo not drawn) ?
HPGD block: -11%; ALDH1A1 block: inconclusive; IMPase cell inh: 5

What do the screens show for `Cc1ccccc1CSCCNC(=O)CCSc1ccccc1`?
HPGD block: 10µM*; ALDH1A1 block: 7.1µM*; IMPase cell inh: -12

How did O=c1cc(O)n(-c2ccc(Cl)cc2)c(=S)[nH]1 do in these assays?
HPGD block: -9%; ALDH1A1 block: 1%; IMPase cell inh: -7

Results for COc1cc2c(cc1O)-c1ccccc1CN(C)C2 ?
HPGD block: -10%; ALDH1A1 block: -13%

What do the screens show for `Cc1cccc(NS(=O)(=O)c2ccc(Br)s2)n1`?
HPGD block: -12%; ALDH1A1 block: inconclusive; IMPase cell inh: 5

What do the screens show for `CCCCn1nnnc1SCC(=O)Nc1ccc(N(C)C)cc1`?
HPGD block: -8%; ALDH1A1 block: 25µM*; IMPase cell inh: 11

How did COc1ccc(CCCn2ncc3c2nc(N)n2nc(-c4ccco4)nc32)cc1 do in these assays?
HPGD block: inconclusive; ALDH1A1 block: -7%

How did O=C(O)CC/C(=C\c1ccc(N2CCCC2)c([N+](=O)[O-])c1)c1nc2ccccc2s1 do in these assays?
ALDH1A1 block: 1.3µM*

Results for CCc1ccc[n+](-c2[nH]c(=O)sc2/C=N/NC([S-])=Nc2ccccc2)c1 ?
ALDH1A1 block: 14µM*; IMPase cell inh: 2

How did CC(=O)C1C(=O)CC(C)(O)C(C(C)=O)C1c1ccc(N(C)C)cc1 (stereo not drawn) do in these assays?
HPGD block: 0%; ALDH1A1 block: 3.2µM*; IMPase cell inh: -8

How did Cc1ccc(/C=N/NC(=O)Cn2cnc3c2c(=O)n(C)c(=O)n3C)s1 do in these assays?
HPGD block: -6%; ALDH1A1 block: 2%
